Sampled rows, rich in hits. Any-hit rate of the full collection: about 10%.
PLK1 PBD inh: inhibitors of human PLK1 polo-box domain binding. Plk1 PBD binding of FITC phosphopeptide, fluorescence polarization. Potency, µM, inactives show max response, negative = inhibition, hits mostly inhibitors. hit rate 2.8% among 360,000; also: potency is read from the fitted curve at half-maximal effect; series mostly up to about 57 µM; nearly all actives have a fitted effect of over 65% in size
Target sequence (P53350 whole entry, looked up, the tested form may be a part): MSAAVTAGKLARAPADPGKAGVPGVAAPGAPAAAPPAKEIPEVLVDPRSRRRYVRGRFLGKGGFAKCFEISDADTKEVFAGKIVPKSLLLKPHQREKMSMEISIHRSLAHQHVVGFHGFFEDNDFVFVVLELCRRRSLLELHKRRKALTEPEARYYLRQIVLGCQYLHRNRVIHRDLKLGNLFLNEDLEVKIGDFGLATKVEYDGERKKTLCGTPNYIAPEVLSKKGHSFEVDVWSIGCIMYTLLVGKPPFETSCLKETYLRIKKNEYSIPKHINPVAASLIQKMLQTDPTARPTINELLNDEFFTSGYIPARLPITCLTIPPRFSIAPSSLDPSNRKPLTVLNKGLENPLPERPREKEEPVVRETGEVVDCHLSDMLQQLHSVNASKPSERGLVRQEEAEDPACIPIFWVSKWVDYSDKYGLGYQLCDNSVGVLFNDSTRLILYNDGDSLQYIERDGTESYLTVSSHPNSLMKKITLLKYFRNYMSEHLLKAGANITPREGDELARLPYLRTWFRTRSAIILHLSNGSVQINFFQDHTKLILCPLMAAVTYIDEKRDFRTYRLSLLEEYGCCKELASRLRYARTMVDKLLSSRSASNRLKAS
Sfp PPTase inh: blocks B. subtilis Sfp PPTase activity; AID 1490; hit rate 3.5% among 310,000; Biochemical Sfp PPTase activity, qHTS; Potency, µM, inactives show largest response in the series, negative = inhibition, most hits filed as inhibitors;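 also: the enzyme is Sfp with the accession as filed and its product quenches rhodamine fluorescence; potency is read from the fitted curve at half-maximal effect; 0% = enzyme reaction without inhibitor and -100% = no enzyme wells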
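Fluorescence-quenching assay with 15 nM Sfp, 5 uM rhodamine-CoA and 12.5 uM BHQ-2-labelled ybbR peptide in pH 7.6 Hepes/MgCl2 buffer. Enzyme was pre-incubated with compound for 15 min at room temperature. Rate was taken from the 30-min fluorescence change (525/598 nm).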
CCT chaperon mod: modulators of cytosolic chaperonin (CCT/TRiC) activity; AID 651819; purified chaperonin ATPase assay, HTRF ADP detection, 30 min; hit rate 0.3% among 360,000; activity change, % (concentration not given with the values), hits read low; in the data active = activity change below about -30%
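We incubate TRiC, 40 or 20 nM final, with library compounds at 76 uM and 10 uM ATP for 30 min at 37 °C. ADP formed is detected with Transcreener HTRF reagents after 30 min at room temperature.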
G9a inh: G9a (human) methyltransferase inhibition. AID 504332. hit rate 8.8% among 350,000. G9a H3K9 monomethylation, AlphaScreen, 2 h. Q96KQ7. Potency, µM (top dose mostly 102 µM), inactives show top-dose activity, negative = inhibition, most hits filed as inhibitors; also: potency is read from the fitted curve at half-maximal effect; nearly all actives have a fitted effect of over 75% in size
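Quantitative HTS format: methyltransferase activity on a biotin-tagged H3K9 peptide is measured by AlphaScreen, using a rabbit anti-monomethyl-H3K9 antibody with streptavidin donor and anti-IgG acceptor beads. Final levels are 20 nM enzyme, 500 nM peptide, 20 uM SAM; 2 h RT.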
VDR inhibitor: blocks the human vitamin D receptor; VDR-SRC2-3 peptide fluorescence polarization, 2 h; Potency, µM, inactives show max response, negative = inhibition, actives largely listed as inhibitors; hit rate 0.93% among 400,000; also: potency is read from the fitted curve at half-maximal effect
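Two reagent solutions held at 4 deg C in the dark were dispensed, compounds pinned at 23 nl, and the mixture incubated 2 h at room temperature. Read-out: fluorescence polarization of VDR–SRC2-3 peptide binding.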
MmCpn inh: blocks the Methanococcus maripaludis chaperonin Mm-Cpn | purified Mm-Cpn ATPase, ADP Transcreener TR-FRET | hit rate 0.031% among 330,000 | Potency, µM (series often up to 76.9 µM), inactives show at the top dose activity, negative = inhibition, most hits filed as inhibitors; also: potency is read from the fitted curve at half-maximal effect; nearly all actives have a fitted effect of over 80% in size
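Reaction buffer contained 30 mM Tris pH 7.4, 100 mM KCl, 5 mM MgCl2 and 1 mM DTT. Mm-CPN (25 nM final) hydrolysed 10 uM ATP over 30 min at 37°C; ADP was read by HTRF.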
* = called active by the depositor; ? = inconclusive; nt = not tested or not shown; ! = a repeat was not active; [ ] = another dose, or the depositor's remark. Unless noted, calls follow the shape of the dose curve; as a rule, active = well fitted curve in the direction sought with a large enough effect; inconclusive = small, poorly fitted or top-dose-only effect, or another doubt; inactive = no such curve, though single readings can be large; an effect the other way counts as inactive or inconclusive. Unless noted, % is scaled to controls: 0 for no effect and ±100 for the full control effect.

SMILES	PLK1 PBD inh	Sfp PPTase inh	CCT chaperon mod	G9a inh	VDR inhibitor	MmCpn inh
COc1ccccc1OCC(=O)NNC(=O)CCCC(=O)NNC(=O)COc1ccccc1OC	0.6%	-0.6%	-1.0	?	-25.9%	0.2%
CCCCN(CCCC)S(=O)(=O)c1ccc(N2CCCC2=O)c([N+](=O)[O-])c1	15µM*	nt	-2.3	nt	?	nt
COc1ccc(-c2noc(N3CCC(C(=O)Nc4ccc(C)c(F)c4)CC3)n2)cc1OC	nt	nt	nt	7.7%[59 µM]	-5.1%	nt
Cc1ccccc1C(=O)Nc1c(C)nc2ccccn2c1=O	nt	nt	nt	12.8%[59 µM]	-0.6%	nt
COCCn1nnnc1C(c1cc2cccc(C)c2[nH]c1=O)N1CCN(c2ccccc2F)CC1 (stereo unspecified)	-27.9%	14.1µM*	1.5	3.16µM*	5.6%	-4.7%
FC(F)(F)c1cccc(Cn2c3[n+](c4ccc(C(F)(F)F)cc42)CCCCC3)c1	-9.2%	2.0%	-0.4	22.4µM*	0.4%	1.8%
Cc1ccc2c(c1)C(=O)C(=O)N2Cc1ccc(OCCC(C)C)cc1	nt	nt	nt	-32.4%[59 µM]	-9.0%	nt
CCOC(=O)C1=C(SCC)c2cc3c(n2C1=O)CCCC3	-13.2%	-24.1%	0.0	7.94µM*	?	-11.2%
CCn1nc(C)cc1C(=O)Sc1cccc(Cl)c1	18.9µM*	-7.7%	-2.3	nt	?	-1.4%
CCOc1ccccc1NC(=O)CCS(=O)(=O)c1ccc2c(c1)CC(C)N2C(C)=O (stereo unspecified)	?	-18.5%	-0.7	25.1µM*	8.3%	-2.1%
CC1Cc2c(COc3ccccc3)nc3c(c2CO1)CN(CCOc1ccccc1)CC3 (stereo unspecified)	nt	26.2%	nt	nt	nt	nt
C/C(=N\NC(=O)c1ccncc1)c1cccs1	6.5%	10.4%	-1.1	0.5%[59 µM]	-18.8%	-4.2%
O=C(/C=C/c1ccco1)N(Cc1cccc(Cl)c1)C1CCS(=O)(=O)C1 (stereo unspecified)	-29.4%	31.6µM*	-1.1	?	-13.3%	0.0%
Cc1ccc(SCc2nc(-c3ccc(C(=O)NCc4ccc(Cl)cc4)cc3)oc2C)cc1	nt	nt	nt	?	9.7%	nt
CCC(=O)Nc1ccc(-c2nnc(SCC(=O)NCC3CCCO3)n2C)cc1 (stereo unspecified)	-1.5%	11.0%	-0.3	8.91µM*	7.2%	3.6%
Cc1ccnc(SCC(=O)c2ccc([N+](=O)[O-])cc2)n1	-18.4%	44.7µM*	-4.0	12.6µM*	-29.0%	0.9%
Cc1ccc(N2C(=O)C(Cl)=C(Nc3c(C)n(C)n(-c4ccccc4)c3=O)C2=O)cc1	-28.0%	?	-5.2	5.01µM*	-59.2%	0.8%
Cn1cccc1/C=N/n1c(-c2ccco2)n[nH]c1=S	-4.8%	?	-2.3	nt	19.8%	-0.1%
COc1ccccc1/C=C/c1nc2ccccc2n1C(C)C	nt	nt	nt	101.6%[59 µM]	-6.6%	nt
O=S(=O)(Nn1cnnc1)c1ccccc1Cl	26.7µM*	3.0%	-2.0	?	-3.9%	0.0%
CN1CCN(CC(=O)Nc2ccc(S(=O)(=O)N(C)C)cc2)CC1	1.4%	56.2µM*	-0.9	44.7µM*	-11.5%	0.4%
Cc1cccc(NC(=O)CCCc2ccccc2)c1	0.8%	-1.8%	-2.7	33.0%	-4.9%	-2.3%
O=C1c2ccccc2S(=O)N1c1cccc(F)c1 (stereo unspecified)	23.8µM*	nt	-0.2	nt	nt	nt
Nc1c(C=C2C=CC(=O)C=C2)c(=O)nc2snc(SCc3ccccc3)n12	21.2µM*	-18.1%	-1.6	-41.1%[59 µM]	-20.4%	1.1%
CN1CC(=O)N(CC(=O)N2N=C(c3ccc(Cl)cc3)CC2c2ccco2)C1=O (stereo unspecified)	-15.5%	20µM*	-2.3	?	-18.0%	-2.4%
SMILES	PLK1 PBD inh	Sfp PPTase inh	CCT chaperon mod	G9a inh	VDR inhibitor	MmCpn inh
CCCOC(=O)Nc1nc(-c2ccc(C)cc2)c(C)s1	?	-10.4%	-1.8	50.1µM*	-20.3%	-0.2%
COc1ccc(CN2CCN(c3ccc(F)cc3)CC2)c(OC)c1OC	-7.8%	-1.2%	-2.5	-3.0%[59 µM]	2.6%	-0.7%
COCC(=O)Nc1ccc(N(C)C)cc1	-4.3%	-7.1%	-0.4	2.51µM*	5.4%	-23.0%
C=CCn1c(O)c(N=O)c2ccccc21	2.4%	6.9%	0.8	15.7%	-0.5%	2.3%
Cc1[nH]c2ccccc2c1C(=O)C(=O)NC1CC(=O)N(c2ccc(F)cc2)C1 (stereo unspecified)	-5.9%	nt	-0.4	50.1µM*	-21.3%	1.8%
Cc1sc2nc(SCc3ccc(C(=O)O)cc3)n(Cc3ccco3)c(=O)c2c1C	26.7µM*	-23.6%	-2.3	?	89.1µM*	0.3%
Cc1ccc(C)c2nc3sc(C(=O)O)cc3cc12	-12.9%	10.6%	-0.2	39.8µM*	-7.7%	-25.7%
CC(C)CCNC(=O)N1CCN(S(=O)(=O)c2ccc3c(ccn3C)c2)CC1	nt	nt	nt	7.2%[59 µM]	7.0%	nt
Cc1cc(NC(=O)Nc2cccs2)no1	-5.0%	-10.9%	0.2	-2.2%[12.7 µM]	-7.8%	-22.9%
CCOc1cc(C(c2c(C)[nH][nH]c2=O)c2c(C)[nH][nH]c2=O)ccc1OC(=O)c1cccc([N+](=O)[O-])c1	-26.5%	0.7%	-0.8	3.55µM*	-15.1%	0.8%
CCc1ccc(CNC(=O)Cn2nc(C)c3c(C)n(-c4ccc(C)cc4)nc3c2=O)cc1	nt	nt	nt	3.1%[59 µM]	-3.2%	nt
N#Cc1ccccc1S(=O)(=O)N1CCN(CC(O)c2ccccc2)CC1 (stereo unspecified)	1.6%	-21.1%	-2.2	15.8µM*	2.2%	-0.5%
N#CCCNC(=O)CCN1CCCCC1	-3.5%	13.0%	-0.9	56.2µM*	8.9%	1.8%
O=C(Cn1cc(SCc2cccc(Cl)c2)c2ccccc21)N1CCOCC1	-5.9%	-16.3%	-0.5	31.6µM*!	?	2.2%
Cc1c(C(=O)O)cccc1-c1ccc(C=O)o1	-2.2%	-16.4%	-0.5	?	7.4%	-3.7%
CCc1ccc(C2C(C#N)=C(N)SC(N)=C2C#N)cc1	-17.2%	?	0.3	8.91µM*	?	-19.2%
N#Cc1ccccc1S(=O)(=O)N1CCN(CC(O)COc2ccccc2F)CC1 (stereo unspecified)	7.5%	56.2µM*	-0.8	2.24µM*	-3.6%	-3.0%
CCCCN(C(=O)c1cc(-c2ccco2)nc2ccccc12)c1c(N)n(CCCC)c(=O)[nH]c1=O	-23.9%	nt	-1.1	?	-19.6%	-0.6%
CCc1ccccc1NC(=O)CN(C)C(=O)CSc1nnc(Nc2cccc(C)c2C)s1	-16.6%	-9.0%	0.1	15.8µM*	-9.4%	-2.0%
CCOc1ccccc1C(=O)Nc1ccc(-n2nncc2-c2ccccc2)cc1	nt	nt	nt	-2.3%[59 µM]	-2.1%	nt
